# Sampled rows, rich in hits. Any-hit rate of the full collection: about 2.3%.
# FID counter: displaces DNA intercalator in HCV helicase counter-screen. DNA fluorescent intercalator displacement, fluorescence. inhibition, % at 7.9 µM. actives 0.17% (n = 290,000); in the data active = inhibition above about 37%;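 note: 0% = vehicle and 100% = reference compound; higher means more ethidium bromide displaced from hairpin DNA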
# Rce1 inhib: inhibitors of yeast Ras-converting enzyme; yeast membranes, quenched prenylated peptide cleavage fluorescence; calls only; actives 0.27% (n = 290,000); AID 2563;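 active = fall in fluorescence gain of 50% or more versus controls, with final raw signal at or below 3038400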;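 note: plate controls were neutral control wells for no effect and wells lacking membranes for full effect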
# PfM18AAP inh: blocks P. falciparum M18 aspartyl aminopeptidase | recombinant PfM18AAP, H-Glu-NHMec fluorogenic cleavage | inhibition, % at 7.35 µM | actives 1.2% (n = 290,000) | AID 1822;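 active = inhibition above the campaign mean inhibition over all tested compounds plus 3 SD, cut at about 28% in these data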;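 note: 0% = plate median of test compound wells and 100% = 2 mM ZnCl2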
# Kir21 block: Kir2.1 (mouse) channel inhibition. P35561. HEK293-Kir2.1, FluxOR thallium flux fluorescence; hits give low values. B-score at 10 µM. actives 0.85% (n = 310,000). AID 1672;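 active = fluorescence ratio B-score at or below minus 3 SD of library scores, with starting-brightness B-score within 2 SD, cut at about -4.2 in these data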;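 note: channel flux triggered by added potassium and thallium sulfate stimulus; B-score of peak minus minimum fluorescence over baseline after thallium stimulus; more negative B-score means stronger Kir2.1 block with less thallium influx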
# Target sequence (P35561 whole entry, looked up): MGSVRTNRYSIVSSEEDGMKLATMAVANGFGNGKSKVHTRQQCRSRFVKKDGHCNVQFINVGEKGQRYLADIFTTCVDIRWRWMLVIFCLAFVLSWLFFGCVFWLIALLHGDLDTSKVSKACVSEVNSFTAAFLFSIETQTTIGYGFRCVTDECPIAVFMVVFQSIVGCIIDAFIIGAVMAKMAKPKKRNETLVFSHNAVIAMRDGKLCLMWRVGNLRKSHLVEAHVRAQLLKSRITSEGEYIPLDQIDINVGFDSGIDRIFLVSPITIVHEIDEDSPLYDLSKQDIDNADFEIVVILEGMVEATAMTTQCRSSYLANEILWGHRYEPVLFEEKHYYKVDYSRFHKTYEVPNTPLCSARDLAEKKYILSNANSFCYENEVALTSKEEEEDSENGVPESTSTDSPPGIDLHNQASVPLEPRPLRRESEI
# Starred values were filed as active, the others as inactive; i = inactive; ? = inconclusive; . = no result shown; + = active, no number.
SMILES,FID counter,Rce1 inhib,PfM18AAP inh,Kir21 block
N#C/C(=C\c1ccc2c(c1)OCO2)C(N)=S,-1,i,32*,0.27
CS(=O)(=O)Cc1ccc(C(=O)N(CCc2ccccc2)Cc2ccccc2)cc1,-50,+,-4,0.1
CC(C)(C)c1ccc(OCCNCc2ccccc2)cc1,27,i,3,-2.9
CCN(CC1COc2ccccc2O1)S(=O)(=O)c1ccc(C)cc1 (configuration not stated),-14,i,-11,-4.8*
COc1ccccc1N(CC(=O)N1CCN(c2ccc(F)cc2)CC1)S(=O)(=O)c1ccc(C)cc1,-49,i,3,0.86
COc1cccc(CNC(=O)CSCc2cnn(-c3ccccc3)c2-n2cccc2)c1,-31,i,1,-5.8*
COC(=O)c1sc2nc(N3CCCCC3)c3c(c2c1N)CCCC3,-2,i,-6,-0.67
CCc1cc2c(CN(C)Cc3ccccc3F)cc(=O)oc2cc1O,-22,i,9,-5.9*
CCCN(CCC)CCCNC(=O)c1cc2cc3ccc(OC)cc3nc2o1,37*,?,9,-1
COc1ccc(C(=O)Nc2ccc(CN3CCOCC3)cc2)cc1Br,-1,i,0,-5.3*
O=C(CN1C(=O)C2C3C=CC(C3)C2C1=O)OCC(=O)c1ccc(Cl)c([N+](=O)[O-])c1 (configuration not stated),-5,i,2,-1.4
O=C(NNS(=O)(=O)c1ccccc1)c1ccc([N+](=O)[O-])cc1,-4,i,29*,-0.81
CSc1sc(C(=O)O)c2c1C(=O)CC(C)(C)C2,.,i,.,3.4
Clc1ccc(COc2cccc(CNCc3ccncc3)c2)cc1,18,i,-9,-1.1
O=C(CCNS(=O)(=O)c1ccc2[nH]c(=O)oc2c1)NCc1ccccc1,1,+,5,1.8
Cc1ccsc1/C=N/NC(=O)c1nnn(-c2nonc2N)c1C(C)C,-23,+,3,-0.95
Cc1ccc(CNC(=O)CNS(=O)(=O)c2ccc3c(c2)C(C)(C)C(=O)N3C)cc1,-22,i,-3,-0.45
O=C(O)c1cccc(NC2=C(Cl)C(=O)c3ccccc3C2=O)c1,-2,.,8,-7.3*
COc1ccc(/C=C/c2nc3ccccc3n2C)cc1,-8,+,2,-1.6
COc1ccc(S(=O)(=O)N(CC(=O)N2CCCC2)Cc2ccccc2)cc1,-20,+,-7,-1.1
N#Cc1c(N)c(C(=O)c2ccccc2)n2ccccc12,.,i,.,-0.07
Cc1cc(C(=O)NNC(=S)NCc2ccco2)nn1C,8,i,18,0.83
Cc1sc(NC(=O)c2ccccc2)c(C(=O)c2ccccc2)c1C,4,i,32*,2.3
O=C(Cn1cnc([N+](=O)[O-])n1)c1ccccc1,0,i,0,0.17
COc1ccc(NC(=O)Nc2nc3ccccc3s2)cc1,-5,i,-6,-0.29
SMILES,FID counter,Rce1 inhib,PfM18AAP inh,Kir21 block
COc1ccccc1C(=O)N/N=C(\C)c1cccnc1,.,i,.,0.31
COc1ccccc1C(C)NCC(=O)Nc1c(F)cccc1F (configuration not stated),-10,i,-4,-0.6
CC(=O)N1CCC(=NNC(=O)CSc2cc(C)c(Br)cc2C)CC1,2,i,0,-0.24
Cc1ccc(S(=O)(=O)CCC(=O)Nc2ccccc2C)cc1,-6,i,-5,0.36
COc1ccc(Cl)cc1NC(=O)c1nnn(CC(=O)Nc2ccc3c(c2)OCO3)c1N,4,i,-3,-0.07
CC(C)c1c(C(=O)N/N=C/c2ccsc2)nnn1-c1nonc1N,-17,+,-7,1.6
CC(Sc1nnc(Cn2c(=O)sc3ccccc32)n1C)c1ccccc1 (configuration not stated),-16,i,6,-4.2*
Cc1ccccc1N1CC(C(=O)O)CC1=O (configuration not stated),0,i,-2,-1.8
CCOC(=O)CC1C(=O)NCCN1S(=O)(=O)c1ccc(NC(C)=O)cc1 (configuration not stated),-3,i,28*,-1.6
Cc1cccc(CNC(=O)c2ccc(NC(=O)C3=CSCCO3)cc2)c1,-33,i,-1,-0.95
NC(=O)CCN1CCN(CCOC2Cc3cc(Cl)ccc3Sc3ccccc32)CC1 (configuration not stated),9,i,2,-6.4*
Nc1ccccc1Oc1ccc2ccccc2c1,-6,+,-6,-0.02
CCCCn1nc2cc(C(=O)NCc3ccc(OC)cc3)ccc2c1OCC,-31,i,5,-5.1*
O=C(OCC(=O)N1CCc2ccccc21)c1nc(Cl)ccc1Cl,0,i,-2,1.5
COc1ccccc1NC(=O)CCN1C(=O)C2C3CCC(C3)C2C1=O (configuration not stated),-5,i,0,0.31
CCCCNCCOc1ccccc1-c1ccccc1,27,i,-3,-4.4*
CC(C)c1nc(CNC(=O)C2CCC(=O)N(CCc3ccc(Cl)cc3)C2)no1 (configuration not stated),-25,i,3,1
Cc1ccccc1Nc1nc(NCc2ccco2)c2ccccc2n1,27,i,7,-13*
Cc1ccn2c(Nc3ccc4c(c3)OCO4)c(-c3ccc(O)cc3)nc2c1,1,i,31*,1.9
COc1ccccc1CCC(=O)N(Cc1ccccc1)c1c(N)n(Cc2ccccc2)c(=O)[nH]c1=O,-31,i,-5,-0.83
COc1ccc(C(=O)C2CCCN(Cc3ccc4nonc4c3)C2)c(OC)c1 (configuration not stated),-3,i,2,-5.2*
COc1ccccc1N1CCN(c2ncc(C(=O)N3CCN(c4cccc(Cl)c4)CC3)c3ccccc23)CC1,4,+,-4,1.5
CCCc1nc2ccccc2c(=O)n1CCc1ccccc1,-20,i,-12,-3.5
CC12CCC(=O)N1C(C(=O)Nc1cc(Cl)ccc1N1CCOCC1)CS2 (configuration not stated),-31,i,3,-3.5
CCCCn1nc(CC(=O)NCCN(CC)CC)c2ccccc2c1=O,7,i,9,0.48
Cc1ccc(-c2nc(CN3CCN(C(=O)C4CCCO4)CC3)cs2)cc1 (configuration not stated),-39,i,1,2.2
